{
  "source": "PubChem BioAssay AID504727",
  "about": "(Broad Institute, 2011)",
  "note": "A number with no mark means an inactive call. Calls of active or inactive are those of the source.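 The calls were made as follows: active = fitted half-maximal concentration AC50 at or below ten times the highest valid tested dose, with signal falling as DNA is displaced (actives reach about 34 µM in these data); inconclusive = flat fit at moderate signal loss, or poor fit quality; inactive = the rest, including signal rising instead of falling.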",
  "data": [
    {"test": "DNA intercalators displacing acridine orange, dose response, artefact control for KSHV LANA DNA-binding inhibitor project, biochemical, fluorescence polarization, cherry-picked samples, set 2 (AID 504727);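 as to activity change, negative = DNA displacement: 0% = median of neutral control wells and -100% = mitoxantrone positive control wells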", "details": "AC50: Acridine orange-DNA displacement; series mostly up to 35 µM; activity change, negative = DNA displacement: at the top concentration", "units": {"activity change, negative = DNA displacement": "%"}, "values": [
      {"smiles": "CCCn1c(SCC(=O)NCc2cccs2)nc2c1c(=O)n(C)c(=O)n2C", "activity change, negative = DNA displacement": 5.06},
      {"smiles": "O=c1ccc2cc3c4c(c2o1)CCCN4CCC3", "AC50": "15.1 µM (active)"},
      {"smiles": "O=C(O)C1(c2ccccc2)CCN(S(=O)(=O)c2ccc(Cl)s2)CC1", "activity change, negative = DNA displacement": 0.613},
      {"smiles": "CCC(=O)Oc1ccc2c(c1)O/C(=C\\c1ccco1)C2=O", "activity change, negative = DNA displacement": -9.88},
      {"smiles": "CC(C)c1ccc(NC(=O)Cn2c(=O)oc3cccnc32)cc1", "activity change, negative = DNA displacement": 1.86},
      {"smiles": "CC(C(=O)Nc1ccc(C(=O)O)c(O)c1)N1C(=O)/C(=C\\c2ccco2)SC1=S", "note": "(stereo not drawn)", "activity change, negative = DNA displacement": 4.47},
      {"smiles": "COC(=O)c1ccccc1NC(=O)CCS(=O)(=O)c1ccc(Br)cc1", "activity change, negative = DNA displacement": 1.54},
      {"smiles": "CN(CC(=O)Nc1ccc(N2CCOCC2)cc1)C(=O)CSc1ccc(Br)cc1", "activity change, negative = DNA displacement": 3.79},
      {"smiles": "CC1=C(O)C(=O)C(C2=C(O)C(=O)C(C)=C(O)C2=O)=C(O)C1=O", "activity change, negative = DNA displacement": 1.4},
      {"smiles": "COc1ccc2ccccc2c1C(O)c1nccn1C", "note": "(stereo not drawn)", "AC50": "4.01 µM (active)"},
      {"smiles": "O=S(=O)(O)c1cc(O)c2ccc(Nc3ccccc3)cc2c1", "activity change, negative = DNA displacement": 8.12},
      {"smiles": "O=C(/C=C\\c1ccccc1)Oc1cccc2cccnc12", "activity change, negative = DNA displacement": -4.77},
      {"smiles": "COC(=O)c1ccc(Oc2nc(Nc3ccc(F)cc3)nc(N3CCCC3)n2)cc1", "activity change, negative = DNA displacement": 3.15},
      {"smiles": "CCN(Cc1ccccc1)C(=O)c1cccc(S(=O)(=O)N2CCN(Cc3ccccc3)CC2)c1", "activity change, negative = DNA displacement": 6.01},
      {"smiles": "CCN(c1ccc(C)cc1C)S(=O)(=O)c1nnc(NC(=O)c2ccco2)s1", "activity change, negative = DNA displacement": 7.43},
      {"smiles": "O=S(=O)(O)c1cc(O)c2cc(Nc3ccccc3)ccc2c1", "activity change, negative = DNA displacement": 6.99},
      {"smiles": "O=C(CSc1nc2ccccc2[nH]1)Nc1cccc(S(=O)(=O)N2CCOCC2)c1", "activity change, negative = DNA displacement": 3.04},
      {"smiles": "Cc1cccc(N(Cc2ccccc2)C(=O)C2CCN(C(=O)c3ccccc3C)CC2)c1", "activity change, negative = DNA displacement": 1.55},
      {"smiles": "Cc1ccc(NC(=O)CN2C(=O)N/C(=C/c3cc(C)n(-c4ccc(C(=O)O)cc4)c3C)C2=O)cc1", "activity change, negative = DNA displacement": 5.76},
      {"smiles": "COc1ccc(Cn2nnc3c(=O)[nH]c(C4CCCN(C(=O)c5ccccc5)C4)nc32)cc1", "note": "(stereo not drawn)", "activity change, negative = DNA displacement": 0.712},
      {"smiles": "Cc1ccc2cccc(OCC(=O)NCCC3=CCCCC3)c2n1", "activity change, negative = DNA displacement": 0.187},
      {"smiles": "Cc1ccc(N=Nc2c(O)[nH]c3ccc(F)cc23)cc1", "activity change, negative = DNA displacement": 64.6},
      {"smiles": "COc1ccc(S(=O)(=O)N2CCC(C(=O)N3CCCCC3)CC2)cc1", "activity change, negative = DNA displacement": 3.61},
      {"smiles": "COc1ccccc1N1CCN(S(=O)(=O)c2c(C)[nH]c(C)c2C(=O)N2CCCC2)CC1", "activity change, negative = DNA displacement": 2.06},
      {"smiles": "Cc1ccc(NC(=O)c2ccc(Cl)c(S(=O)(=O)N3CCc4ccccc43)c2)nc1", "activity change, negative = DNA displacement": 5.37},
      {"smiles": "Cc1cccc(NC(=O)CN2C(=O)NC(C)(c3ccc4ccccc4c3)C2=O)n1", "note": "(stereo not drawn)", "activity change, negative = DNA displacement": 1.9},
      {"smiles": "CCOC(=O)C1CCCN(C(=O)C2c3ccccc3Oc3ccccc32)C1", "note": "(stereo not drawn)", "activity change, negative = DNA displacement": -14.3},
      {"smiles": "CCOC(=O)C1=C(COC(=O)c2ccc([N+](=O)[O-])s2)NC(=O)NC1C", "note": "(stereo not drawn)", "activity change, negative = DNA displacement": -1.59},
      {"smiles": "Cc1ccc(C(=O)O)cc1N1C(=O)c2cccc3c([N+](=O)[O-])ccc(c23)C1=O", "activity change, negative = DNA displacement": -4.44},
      {"smiles": "COc1ccc(CCNC(=O)CCCNC(=O)Cn2cnc3sc(C)c(C)c3c2=O)cc1OC", "activity change, negative = DNA displacement": 4.76},
      {"smiles": "O=C(O)CCCCCn1c(SCC(=O)c2ccc(O)c(O)c2)nc2ccsc2c1=O", "AC50": "23.8 µM (active)"},
      {"smiles": "CCC(=O)Nc1cccc(C(=O)/C=C/c2ccccc2)c1", "activity change, negative = DNA displacement": 3.15},
      {"smiles": "O=C(O)C(Cc1ccccc1)N1C(=O)/C(=C/C=C/c2ccco2)SC1=S", "note": "(stereo not drawn)", "activity change, negative = DNA displacement": 14.5},
      {"smiles": "COc1cccc(-c2cc(C(=O)N3CCN(S(=O)(=O)c4ccccc4)CC3)[nH]n2)c1", "activity change, negative = DNA displacement": -0.76},
      {"smiles": "CCCc1nc(NCc2ccccn2)c2nnn(Cc3ccccc3F)c2n1", "activity change, negative = DNA displacement": -1.39},
      {"smiles": "COC(=O)C1=COC(C)C2CN3CCc4c([nH]c5ccccc45)C3CC12", "note": "(stereo not drawn)", "activity change, negative = DNA displacement": 0.065},
      {"smiles": "CCCCn1c(=O)[nH]c2nc3cc(N)ccc3nc2c1=O", "AC50": "3.75 µM (active)"},
      {"smiles": "Cc1nn(Cc2c(F)c(F)c(F)c(F)c2F)c(C)c1NC(=O)c1ccnn1C", "activity change, negative = DNA displacement": -16.1}
    ]}
  ]
}
